About 2,000 (36%) of roughly 5,500 compounds were called active. Another 18% or so got no clear call; they are omitted. No stated cut-off is given here; in the data, active means normalized growth mostly below about 0.91 (no sharp cut-off); inconclusive means no clear call, values can overlap the other calls; inactive means mostly above about 0.92. Some of the results follow.
Assay: chemical genetic growth profiling, strain panel (AID 1159580);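 further: tested at 20 µM; growth read once vehicle control cultures reached saturation at 30 °C; 1 = growth at the plate median or of vehicle wells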
Details: growth OD

Measured: normalized growth

Cc1ccsc1/C=C/C1=NCCCN1C
inactive: S. cerevisiae deletion strains, locus YJR075W, strain HOC1, stronger effect = lower value 0.991 | S. cerevisiae deletion strains, locus YKL009W, strain mrt4, stronger effect = lower value 0.982 | S. cerevisiae deletion strains, locus YKL068W, stronger effect = lower value 0.967 | S. cerevisiae deletion strains, locus YKL085W, strain MDH1 (second series), stronger effect = lower value 0.979 | S. cerevisiae deletion strains, locus YKL085W, strain MDH1, stronger effect = lower value 0.979 | S. cerevisiae deletion strains, locus YKL160W, strain elf1, stronger effect = lower value 0.999 | S. cerevisiae deletion strains, locus YKL190W, strain CNB1, stronger effect = lower value 1.02 | S. cerevisiae deletion strains, locus YKR001C, strain vps1, stronger effect = lower value 0.944 | S. cerevisiae deletion strains, locus YKR026C, strain gcn3, stronger effect = lower value 0.994 | S. cerevisiae deletion strains, locus YKR091W, strain srl3, stronger effect = lower value 0.994 | S. cerevisiae deletion strains, locus YLL001W, strain dnm1, stronger effect = lower value 0.979 | S. cerevisiae deletion strains, locus YLL026W, stronger effect = lower value 0.99 | S. cerevisiae deletion strains, locus YLL041C, strain sdh2, stronger effect = lower value 0.988 | S. cerevisiae deletion strains, locus YLR027C, strain aat2, stronger effect = lower value 0.998 | S. cerevisiae deletion strains, locus YLR039C, strain RIC1, stronger effect = lower value 0.947 | S. cerevisiae deletion strains, locus YLR058C, strain SHM2, stronger effect = lower value 1.01 | S. cerevisiae deletion strains, locus YLR102C, strain apc9, stronger effect = lower value 0.984 | S. cerevisiae deletion strains, locus YLR113W, strain HOG1, stronger effect = lower value 0.963 | S. cerevisiae deletion strains, locus YLR221C, strain rsa3, stronger effect = lower value 0.983 | S. cerevisiae deletion strains, locus YLR258W, strain gsy2, stronger effect = lower value 0.988 | S. cerevisiae deletion strains, locus YLR262C, strain YPT6 (second series), stronger effect = lower value 0.97 | S. cerevisiae deletion strains, locus YLR262C, strain YPT6, stronger effect = lower value 0.946 | S. cerevisiae deletion strains, locus YLR268W, strain sec22, stronger effect = lower value 0.93 | S. cerevisiae deletion strains, locus YLR320W, strain mms22, stronger effect = lower value 0.991 | S. cerevisiae deletion strains, locus YLR330W, strain CHS5, stronger effect = lower value 1 | S. cerevisiae deletion strains, locus YLR342W, strain FKS1 (second series), stronger effect = lower value 1.08 | S. cerevisiae deletion strains, locus YLR342W, strain FKS1, stronger effect = lower value 1 | S. cerevisiae deletion strains, locus YLR357W, strain rsc2, stronger effect = lower value 0.967 | S. cerevisiae deletion strains, locus YLR370C, strain arc18, stronger effect = lower value 0.977 | S. cerevisiae deletion strains, locus YLR371W, strain rom2, stronger effect = lower value 0.973 | S. cerevisiae deletion strains, locus YLR384C, strain iki3, stronger effect = lower value 0.99 | S. cerevisiae deletion strains, locus YLR418C, strain cdc73, stronger effect = lower value 0.956 | S. cerevisiae deletion strains, locus YML016C, strain PPZ1, stronger effect = lower value 1.01 | S. cerevisiae deletion strains, locus YML032C, strain rad52, stronger effect = lower value 0.958 | S. cerevisiae deletion strains, locus YML120C, strain ndi1, stronger effect = lower value 0.991 | S. cerevisiae deletion strains, locus YML124C, strain tub3, stronger effect = lower value 0.991 | S. cerevisiae deletion strains, locus YMR058W, strain fet3, stronger effect = lower value 0.987 | S. cerevisiae deletion strains, locus YMR078C, strain ctf18, stronger effect = lower value 0.975 | S. cerevisiae deletion strains, locus YMR125W, strain sto1, stronger effect = lower value 0.994 | S. cerevisiae deletion strains, locus YMR129W, stronger effect = lower value 0.99 | S. cerevisiae deletion strains, locus YMR205C, strain PFK2, stronger effect = lower value 0.987 | S. cerevisiae deletion strains, locus YMR223W, strain ubp8, stronger effect = lower value 1.02 | S. cerevisiae deletion strains, locus YMR231W, strain pep5, stronger effect = lower value 0.987 | S. cerevisiae deletion strains, locus YMR263W, strain SAP30, stronger effect = lower value 0.994 | S. cerevisiae deletion strains, locus YMR307W, strain GAS1, stronger effect = lower value 1.07 | S. cerevisiae deletion strains, locus YNL067W, strain RPL9B, stronger effect = lower value 0.98 | S. cerevisiae deletion strains, locus YNL071W, strain lat1, stronger effect = lower value 0.988 | S. cerevisiae deletion strains, locus YNL128W, strain TEP1, stronger effect = lower value 1 | S. cerevisiae deletion strains, locus YNL153C, strain GIM3, stronger effect = lower value 1 | S. cerevisiae deletion strains, locus YNL183C, strain NPR1, stronger effect = lower value 0.952 | S. cerevisiae deletion strains, locus YNL209W, strain ssb2, stronger effect = lower value 0.984 | S. cerevisiae deletion strains, locus YNL233W, strain BNI4, stronger effect = lower value 1.01 | S. cerevisiae deletion strains, locus YNL248C, strain rpa49, stronger effect = lower value 0.997 | S. cerevisiae deletion strains, locus YNL250W, strain rad50, stronger effect = lower value 0.997 | S. cerevisiae deletion strains, locus YNL271C, strain bni1, stronger effect = lower value 0.976 | S. cerevisiae deletion strains, locus YNL298W, strain CLA4, stronger effect = lower value 0.974 | S. cerevisiae deletion strains, locus YNL307C, strain MCK1, stronger effect = lower value 0.976 | S. cerevisiae deletion strains, locus YNL322C, strain KRE1 (second series), stronger effect = lower value 0.987 | S. cerevisiae deletion strains, locus YNL322C, strain KRE1, stronger effect = lower value 1 | S. cerevisiae deletion strains, locus YNR049C, strain mso1, stronger effect = lower value 0.987 | S. cerevisiae deletion strains, locus YNR052C, strain pop2, stronger effect = lower value 0.976 | S. cerevisiae deletion strains, locus YOL006C, strain TOP1, stronger effect = lower value 0.921 | S. cerevisiae deletion strains, locus YOL012C, strain htz1 1.13 | S. cerevisiae deletion strains, locus YOL147C, strain pex11, stronger effect = lower value 0.992 | S. cerevisiae deletion strains, locus YOR001W, strain rrp6, stronger effect = lower value 1.01 | S. cerevisiae deletion strains, locus YOR061W, strain CKA2, stronger effect = lower value 1.01 | S. cerevisiae deletion strains, locus YOR069W, strain VPS5, stronger effect = lower value 1.01 | S. cerevisiae deletion strains, locus YOR070C, strain gyp1, stronger effect = lower value 0.983 | S. cerevisiae deletion strains, locus YOR080W, strain dia2, stronger effect = lower value 0.989 | S. cerevisiae deletion strains, locus YOR083W, strain WHI5, stronger effect = lower value 0.998 | S. cerevisiae deletion strains, locus YOR106W, strain vam3, stronger effect = lower value 0.994 | S. cerevisiae deletion strains, locus YOR136W, strain idh2, stronger effect = lower value 0.972 | S. cerevisiae deletion strains, locus YOR144C, strain elg1, stronger effect = lower value 0.977 | S. cerevisiae deletion strains, locus YOR184W, strain ser1, stronger effect = lower value 0.94 | S. cerevisiae deletion strains, locus YOR231W, strain MKK1, stronger effect = lower value 0.979 | S. cerevisiae deletion strains, locus YOR265W, strain rbl2, stronger effect = lower value 1.01 | S. cerevisiae deletion strains, locus YOR270C, strain vph1, stronger effect = lower value 1.01 | S. cerevisiae deletion strains, locus YOR290C, strain snf2, stronger effect = lower value 1 | S. cerevisiae deletion strains, locus YOR316C, strain cot1, stronger effect = lower value 0.956 | S. cerevisiae deletion strains, locus YPL051W, strain arl3, stronger effect = lower value 0.993 | S. cerevisiae deletion strains, locus YPL055C, strain LGE1, stronger effect = lower value 0.954 | S. cerevisiae deletion strains, locus YPL078C, strain atp4, stronger effect = lower value 0.992 | S. cerevisiae deletion strains, locus YPL106C, strain sse1, stronger effect = lower value 0.996 | S. cerevisiae deletion strains, locus YPL240C, strain hsp82, stronger effect = lower value 0.988 | S. cerevisiae deletion strains, locus YPL241C, strain CIN2, stronger effect = lower value 1.01 | S. cerevisiae deletion strains, locus YPL256C, strain CLN2, stronger effect = lower value 0.939 | S. cerevisiae deletion strains, locus YPR119W, strain clb2, stronger effect = lower value 0.981 | S. cerevisiae deletion strains, locus YPR141C, strain kar3, stronger effect = lower value 0.979 | S. cerevisiae deletion strains, locus YPR163C, strain tif3, stronger effect = lower value 0.983 | S. cerevisiae deletion strains, locus YPR167C, strain met16, stronger effect = lower value 0.97 | S. cerevisiae deletion strains, strain wtn01, stronger effect = lower value 0.949 | S. cerevisiae strains, strain wild type, stronger effect = lower value 1.01

Reference: PubChem BioAssay AID1159580 (chemical genetic matrix, 2015)
